Bioassay records: PubChem, National Center for Advancing Translational Sciences (NCATS)
Only some compounds are listed: those with a hit (about 12% of all), similar ones and a draw of the others.
JMJD2A Tudor = JMJD2A Tudor domain (human) inhibition; AlphaScreen JMJD2A-Tudor / H3K4me3 peptide binding; Potency, µM (series often up to 114 µM), hits mostly inhibitors; 4.4% of 390,000 active; AID 504339; also: nearly all actives have a fitted effect of over 50% in size
BAZ2B block = blocks human BAZ2B. AlphaScreen BAZ2B-H3K14Ac peptide displacement. Potency, µM (top dose mostly 114 µM), actives largely listed as inhibitors. 4.4% of 360,000 active. AID 504333; also: nearly all actives have a fitted effect of over 60% in size
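In this displacement format the biotinylated H3(5-23) peptide acetylated at Lys14 serves as ligand at 50 nM, with BAZ2B at 50 nM in PBS pH 7.4 containing 0.01% Tween-20. Donor and acceptor beads are 10 ug/mL final.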
G9a block = inhibitors of human histone lysine methyltransferase G9a; Q96KQ7; G9a H3K9 monomethylation, AlphaScreen, 2 h; Potency, µM (highest dose often 102 µM), hits mostly inhibitors; 8.8% of 350,000 active; AID 504332; also: nearly all actives have a fitted effect of over 75% in size
Target sequence (Q96KQ7 913-1193 limits assumed): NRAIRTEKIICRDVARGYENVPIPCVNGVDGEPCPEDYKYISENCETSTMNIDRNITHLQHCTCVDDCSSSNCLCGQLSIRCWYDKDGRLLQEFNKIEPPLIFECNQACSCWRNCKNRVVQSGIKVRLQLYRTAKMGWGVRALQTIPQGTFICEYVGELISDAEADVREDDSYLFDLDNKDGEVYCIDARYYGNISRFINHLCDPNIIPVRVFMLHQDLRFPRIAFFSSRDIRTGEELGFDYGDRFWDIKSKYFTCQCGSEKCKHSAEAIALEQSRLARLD
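Chemiluminescent proximity detection of H3K9 monomethylation, read after 10 min bead incubation in the dark. Reaction: 20 nM G9a, 500 nM biotin-H3K9 peptide, 20 uM SAM cofactor, 2 h, room temperature, following 15 min enzyme-compound preincubation.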
Sfp PPTase inh = blocks B. subtilis Sfp PPTase activity; Q9F4F7; Biochemical Sfp PPTase activity, qHTS; Potency, µM, most hits filed as inhibitors; 3.5% of 310,000 active;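 also: the enzyme is Sfp with the accession as filed and its product quenches rhodamine fluorescence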
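Sfp 15 nM + cpd, 15 min RT; start w/ rhodamine-CoA 5 uM, BHQ-2-YbbR 12.5 uM (final); 50 mM Hepes pH 7.6, 10 mM MgCl2, 0.01% NP-40, 0.01% BSA; read 525/598 nm at 0 and 30 min.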
HP1b chromo inh = blocks HP1-beta chromodomain binding to methylated histone tails | P83916 | AlphaScreen HP1-beta / biotin-H3K9me3 peptide binding | Potency, µM (top dose mostly 114 µM), hits mostly inhibitors | 0.56% of 390,000 active; also: nearly all actives have a fitted effect of over 70% in size
Target sequence (P83916 whole entry, looked up): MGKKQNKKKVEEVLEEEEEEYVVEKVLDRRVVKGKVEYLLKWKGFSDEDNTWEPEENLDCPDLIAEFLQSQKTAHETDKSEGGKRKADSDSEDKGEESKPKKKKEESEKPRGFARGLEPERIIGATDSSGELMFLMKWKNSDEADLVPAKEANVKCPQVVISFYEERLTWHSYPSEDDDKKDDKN
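AlphaScreen: HP1-beta (50 nM) preformed 30 min with biotin-H3(1-18)K9me3 peptide (50 nM) in PBS pH 7.4, 0.01% Tween-20. Compound added for 30 min at RT, then streptavidin donor/nickel chelate acceptor beads (10 ug/mL) for 30 min.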
Numbers stand for hits; n = inactive; u = inconclusive; x = no result shown; ! = a repeat was not active; [ ] = another dose, or the depositor's remark. Calls follow the shape of the dose curve; as a rule, active = well fitted curve in the direction sought with a large enough effect; inconclusive = small, poorly fitted or top-dose-only effect, or another doubt; inactive = no such curve, though single readings can be large; an effect the other way counts as inactive or inconclusive.

SMILES	JMJD2A Tudor	BAZ2B block	G9a block	Sfp PPTase inh	HP1b chromo inh
O=C(CN1CCN(c2ncc(C(F)(F)F)cc2Cl)CC1)NCCNc1ncc(C(F)(F)F)cc1Cl	n	n	n[12.7 µM]	n	n
CC(C)NC(=O)COc1ccc(Cl)cc1Cl	n	n	n	n	n
CCN(CC)c1ccc(NC(=O)c2cccnc2)cc1	n	u	10µM	n	n
CC1CN(CCOCCSc2ccc(Cl)cc2)CC(C)O1 (stereo not drawn)	8.9µM	50µM	u	n	u
COC(=O)c1cc2oc(C)cc2n1Cc1cc(C)ccc1C	n	n	u	x	n
CS(=O)(=O)c1ccc(C(=O)OCC(=O)NC(=O)C2CCCCC2)cc1[N+](=O)[O-]	n	n	n	25.1µM	n
CCOc1ccc(C(=S)NC2CCCCC2)cc1	n	n	10µM	n	n
O=c1cc(N2CCc3ccccc3C2)[nH]c(=O)n1-c1ccccc1Cl	n	n	u	n	n
C/C(=N\NC(=O)CC#N)c1cc2ccccc2oc1=O	n	n	n	u	n
COc1ccc(CNCc2ccco2)cc1OCc1ccccc1	12.6µM	79.4µM	12.6µM	u	u
Brc1ccccc1-n1ncc2c1ncn1nc(Cc3ccccc3)nc21	n	n	n	x	n
C=CCn1c(-c2ccc(OC)cc2)csc1=Nc1c(C)n(C)n(-c2ccccc2)c1=O	u	u	u	n	n
COc1ccc(C(=O)Nc2ccccc2C(=O)NC(C)C)cc1OC	50µM	n	n	n	n
O=C(O)c1ccc(N2CCCCC2)cc1O	n	n	x	n	n
CCOC(=O)c1ccc(N2C(=O)c3n[nH]c(C)c3C2c2ccc(OCC)cc2)cc1 (stereo not drawn)	u	x	n	x	n
C=CCNC(=S)Nc1c(C(=O)OC)[nH]c2cc(OC)ccc12	u	n	11.2µM	n	n
COC(=O)c1[nH]c2c(c1C)C(=O)CC(c1ccc(OC)c(OC)c1)C2 (stereo not drawn)	n	n	n	n	n
COc1cccc(C2/C(=C(\O)c3c(C)nc4c(C)cccn34)C(=O)C(=O)N2CCCN(C)C)c1 (stereo not drawn)	x	n	50µM	n	x
Cc1ccc2c(c1)C(c1ccccc1)N(C(=O)c1ccccc1[N+](=O)[O-])CC(=O)N2 (stereo not drawn)	n	n	n	n	n
CCN(CC)S(=O)(=O)c1ccc(C(=O)NC2=C(C(=O)OC)SCC2)cc1	39.8µM	u	n[12.7 µM]	n	n
COCCN(C(=S)Nc1ccc(OC)c(Cl)c1)C1CCN(C(C)C)CC1	n	n	u	40µM	n
Cc1cc(C)cc(NC(=O)C(OC(=O)C2=COCCO2)c2ccccc2)c1 (stereo not drawn)	n	n	25µM	n	n
Cc1ccc(NC(=O)CN2C(=O)NC(C)(C3CC3)C2=O)c([N+](=O)[O-])c1 (stereo not drawn)	n	n	n[12.7 µM]	x	n
CCc1ccc(C(=O)c2cn(CC(=O)Nc3ccc4c(c3)OCO4)c3ccc(CC)cc3c2=O)cc1	n	79µM	u	x	n
CCn1nc(C)c([N+](=O)[O-])c1C(=O)NNC(=O)c1ccccc1Cl	n	n	n	n	n
SMILES	JMJD2A Tudor	BAZ2B block	G9a block	Sfp PPTase inh	HP1b chromo inh
COc1ccccc1N1CCN(C(=O)Cn2c(=O)n3nc(-c4ccc(C)cc4)nc3c3ccccc32)CC1	n	n	n	x	n
CCN1CCN(C(=O)c2ccccc2Nc2ccc(SC(F)F)cc2)CC1	n	n	50.1µM	n	n
CCOc1ccc(CCNC(=O)CCCn2c(=O)c3cccn3c3cccnc32)cc1OCC	n	n	n	n	n
CCOC(=O)C(=O)/C(C#N)=C/Nc1ccc(F)cc1	n	u	35µM	n	n
COc1ccc(N/N=C(/N=Nc2nc(C)cc(=O)[nH]2)c2ccccc2)cc1	u	7.1µM	u	n	16µM
CCN(c1cccc(C)c1)c1ncnc2c1cnn2-c1cccc(Cl)c1	n	n	n	x	n
